Results filed as inconclusive are left out. Activity calls are given as the source filed them. Rule for the calls: active = hit-call score of the fitted dose curve at least 0.9, where 1 is the maximum; inconclusive = response in the unintended direction; inactive = score below 0.9.

Data on 16 molecules can be found in PubChem BioAssay (EPA / NIEHS).

In test [1] the target is human Serotonin, 5-Hydroxytryptamine Receptor 7 (5HT7), HTR7 (gene 3363) (UniProt P34969). Briefly: NVS_GPCR_h5HT7: NovaScreen (NVS) G Protein-Coupled Receptor Assay for human Serotonin, 5-Hydroxytryptamine Receptor 7 (5HT7) (AID 2283255).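 Note: hits reduce specific radioligand binding relative to DMSO.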 A digest of the protocol: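 Filter-bound radioactivity counted after 1 h, with loss of specific radioligand binding fitted against DMSO. Membrane protein came from CHO cells expressing human 5HT7. Chemicals were tested first at 25 uM in duplicate, then in concentration series if active.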
Chain of human Serotonin, 5-Hydroxytryptamine Receptor 7 (5HT7), HTR7 (gene 3363) (P34969 whole entry, looked up): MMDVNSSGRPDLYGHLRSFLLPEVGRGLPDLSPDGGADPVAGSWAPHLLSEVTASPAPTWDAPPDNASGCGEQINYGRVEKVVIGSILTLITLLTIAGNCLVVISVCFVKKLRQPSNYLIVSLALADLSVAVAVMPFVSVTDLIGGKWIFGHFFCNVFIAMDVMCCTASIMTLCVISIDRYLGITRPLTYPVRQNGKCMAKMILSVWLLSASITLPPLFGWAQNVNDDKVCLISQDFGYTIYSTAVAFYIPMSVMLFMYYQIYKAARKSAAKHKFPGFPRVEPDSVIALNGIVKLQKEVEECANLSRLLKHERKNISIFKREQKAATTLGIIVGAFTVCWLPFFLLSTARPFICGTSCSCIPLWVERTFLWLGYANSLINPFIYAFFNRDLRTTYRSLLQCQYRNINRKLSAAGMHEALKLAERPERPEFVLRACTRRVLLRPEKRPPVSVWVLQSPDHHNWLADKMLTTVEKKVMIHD

Test [2] deals with human Adenosine A2a Receptor (AdoRA2a), ADORA2A (gene 135) (UniProt P29274). Briefly: NVS_GPCR_hAdoRA2a: NovaScreen (NVS) G Protein-Coupled Receptor Assay for human Adenosine A2a Receptor (AdoRA2a) (AID 2283256). Summed up: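 HEK293-derived receptor preparation, radioligand displacement, 1.5 h, filtration + scintillation read. Loss of bound signal scored vs DMSO. Single-point 25 uM in duplicate first, then concentration-response for actives.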
Chain of human Adenosine A2a Receptor (AdoRA2a), ADORA2A (gene 135) (P29274 whole entry, looked up): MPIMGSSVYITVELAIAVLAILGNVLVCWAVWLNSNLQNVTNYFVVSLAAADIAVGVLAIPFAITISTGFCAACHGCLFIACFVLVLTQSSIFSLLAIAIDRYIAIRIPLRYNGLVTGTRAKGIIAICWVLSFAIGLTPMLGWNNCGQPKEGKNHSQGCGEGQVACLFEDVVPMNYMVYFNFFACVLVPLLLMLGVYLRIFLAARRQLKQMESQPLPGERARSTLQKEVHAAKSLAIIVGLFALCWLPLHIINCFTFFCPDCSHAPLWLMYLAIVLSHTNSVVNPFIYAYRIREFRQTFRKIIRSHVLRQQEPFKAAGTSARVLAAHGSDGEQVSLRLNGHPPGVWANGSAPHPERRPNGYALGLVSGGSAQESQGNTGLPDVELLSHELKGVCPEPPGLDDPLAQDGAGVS

Test [3] addresses human Adrenergic, Alpha 2c Receptor (Adra2C), ADRA2C (gene 152) (UniProt P18825). The test can be described thus: NVS_GPCR_hAdra2C: NovaScreen (NVS) G Protein-Coupled Receptor Assay for human Adrenergic, Alpha 2c Receptor (Adra2C) (AID 2283259). A digest of the protocol: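 Screened first in duplicate at 25 uM, with actives then run as concentration series. Membranes from Sf9 cells were exposed for 1 h, and displacement of radioligand was counted after filtration, using DMSO as baseline.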

For test [4], the target named is guinea pig Opioid, Kappa 1 Receptor (OpiateK), OPRK1 (gene 100135587) (UniProt P41144). Briefly: NVS_GPCR_gOpiateK: NovaScreen (NVS) G Protein-Coupled Receptor Assay for guinea pig Opioid, Kappa 1 Receptor (OpiateK) (AID 2283252).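 Note: active means reduced radioligand binding relative to DMSO.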 Summed up: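 Cell-free tissue prep: guinea pig cerebellar membranes, radioligand displacement, 2 h incubation. Readout: filtration plus scintillation counting. Primary single-point 25 uM duplicate; actives retested in concentration series; DMSO negative control.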
Chain of guinea pig Opioid, Kappa 1 Receptor (OpiateK), OPRK1 (gene 100135587) (P41144 whole entry, looked up): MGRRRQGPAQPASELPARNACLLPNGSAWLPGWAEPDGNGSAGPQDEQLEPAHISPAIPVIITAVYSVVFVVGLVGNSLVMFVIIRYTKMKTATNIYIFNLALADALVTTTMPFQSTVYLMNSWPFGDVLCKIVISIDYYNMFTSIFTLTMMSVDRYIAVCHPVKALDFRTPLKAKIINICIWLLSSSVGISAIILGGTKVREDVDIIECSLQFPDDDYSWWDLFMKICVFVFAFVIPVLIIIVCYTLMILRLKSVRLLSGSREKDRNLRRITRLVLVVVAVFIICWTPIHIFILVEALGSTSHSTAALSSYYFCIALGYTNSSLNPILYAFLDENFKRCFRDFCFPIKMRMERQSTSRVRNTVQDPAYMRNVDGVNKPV

Test [5] deals with human Serotonin, 5-Hydroxytryptamine Receptor 6 (5HT6), HTR6 (gene 3362) (UniProt P50406). The test can be described thus: NVS_GPCR_h5HT6: NovaScreen (NVS) G Protein-Coupled Receptor Assay for human Serotonin, 5-Hydroxytryptamine Receptor 6 (5HT6) (AID 2283253). A digest of the protocol:
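Filter scintillation counting of radioligand displacement from HEK293-expressed 5HT6, 1 hour post-dose, with loss of signal relative to DMSO. Single 25 uM duplicates first, with concentration series for confirmation.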

The target in test [6] is human Adenosine A1 Receptor (AdoRA1), ADORA1 (gene 134) (UniProt P30542). The test can be described thus: NVS_GPCR_hAdoRA1: NovaScreen (NVS) G Protein-Coupled Receptor Assay for human Adenosine A1 Receptor (AdoRA1) (AID 2283254). A digest of the protocol: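 Each chemical is first tested twice at 25 uM, actives later in dilution series, against a radioligand bound to human cortex membranes; after 1 h, filter-retained counts are compared with DMSO controls, lower signal indicating displacement.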
Chain of human Adenosine A1 Receptor (AdoRA1), ADORA1 (gene 134) (P30542 whole entry, looked up): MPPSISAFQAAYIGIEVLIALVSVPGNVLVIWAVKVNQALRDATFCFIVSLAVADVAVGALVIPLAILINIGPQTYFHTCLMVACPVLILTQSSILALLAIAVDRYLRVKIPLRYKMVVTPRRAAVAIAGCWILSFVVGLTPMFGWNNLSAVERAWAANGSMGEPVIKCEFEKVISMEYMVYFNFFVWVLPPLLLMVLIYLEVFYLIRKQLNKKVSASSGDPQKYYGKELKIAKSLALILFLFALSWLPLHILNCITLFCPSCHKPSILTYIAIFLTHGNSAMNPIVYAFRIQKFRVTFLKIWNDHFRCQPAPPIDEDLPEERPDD

For test [7], the target named is human Adrenergic, Alpha 2A Receptor (Adra2A), ADRA2A (gene 150) (UniProt P08913). The test can be described thus: NVS_GPCR_hAdra2A: NovaScreen (NVS) G Protein-Coupled Receptor Assay for human Adrenergic, Alpha 2A Receptor (Adra2A) (AID 2283257). A digest of the protocol:
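Displacement of a specific radioligand from HT29 membrane protein was counted by filter scintillation after 1 h. Compounds were screened in duplicate at 25 uM, and actives were retested in concentration series. Fitting was positive-direction against DMSO.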

Test [8] concerns the target human Adrenergic, Beta 1 Receptor (Adrb1), ADRB1 (gene 153) (UniProt P08588). The test can be described thus: NVS_GPCR_hAdrb1: NovaScreen (NVS) G Protein-Coupled Receptor Assay for human Adrenergic, Beta 1 Receptor (Adrb1) (AID 2283258). A digest of the protocol:
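Membranes/protein extracted from human neuroepithelioma cells, radioligand competition binding read by filtration and scintillation 2 h post-dose. Single 25 uM duplicate screen, then concentration-response follow-up; DMSO as negative control.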

Test [9] deals with Beta-2 adrenergic receptor (Homo sapiens) (UniProt P07550). Briefly: NVS_GPCR_hAdrb2: NovaScreen (NVS) G Protein-Coupled Receptor Assay for human Adrenergic, Beta 2 Receptor (Adrb2) (AID 2283261). The method, then:
(§1) NVS_GPCR_hAdrb2 is a biochemical, single-readout assay that uses extracted gene-proteins from CHO in a cell-free assay. Measurements were taken 1 hour after chemical dosing in a 96-well plate.NVS_GPCR_hAdrb2 is one of one assay component(s) measured or calculated from the NVS_GPCR_hAdrb2 assay. It is designed to make measurements of radioligand binding, a form of binding reporter, as detected with scintillation counting signals by Filter-based radiodetection technology.Data from the assay component NVS_GPCR_hAdrb2 was analyzed into 1 assay endpoint. This assay endpoint, NVS_GPCR_hAdrb2, was analyzed in the positive analysis fitting direction relative to DMSO as the negative control and baseline of activity. Using a type of binding reporter, loss-of-signal activity can be used to understand changes in the binding as they relate to the gene ADRB2. Furthermore, this assay endpoint can be referred to as a primary readout, because the performed assay has only produced 1 assay endpoint. To generalize the intended target to other relatable targets, this assay endpoint is annotated to the gpcr intended target family, where the subfamily is rhodopsin-like receptor.
Binding assays used specific radioligands (tritiated, iodinated) with non-radioactive competitive displacement ligands in agonist or antagonist protocols (as indicated) and various reference compounds and inhibitors to titrate specific binding to receptors and transporters. Most enzyme assays (CYPs, kinases, phosphatases, proteases, HDACs) used recombinant protein and specific substrates (fluorescence mostly, some colorimetric and radioactive) and inhibitors, followed by a biochemical separation of substrate and product. All assays for the biochemical HTS were initially run in duplicate at a single concentration (10 uM for CYP450 assays and 25 uM for all others). […] Each assay was run with positive and negative controls, and concurrent controls on every plate. […]

For test [10], the target named is human Adrenergic, Beta 3 Receptor (Adrb3), ADRB3 (gene 155) (UniProt P13945). The test can be described thus: NVS_GPCR_hAdrb3: NovaScreen (NVS) G Protein-Coupled Receptor Assay for human Adrenergic, Beta 3 Receptor (Adrb3) (AID 2283262). The method, then: as §1, with “NVS_GPCR_hAdrb3” for “NVS_GPCR_hAdrb2”, “SK-N-MC pretreated with isoproteronol and 8-bromo-cAMP” for “CHO”, “48-well plate.NVS_GPCR_hAdrb3” for “96-well plate.NVS_GPCR_hAdrb2”, “NVS_GPCR_hAdrb3,” for “NVS_GPCR_hAdrb2,”, “ADRB3.” for “ADRB2.”
Chain of human Adrenergic, Beta 3 Receptor (Adrb3), ADRB3 (gene 155) (P13945 whole entry, looked up): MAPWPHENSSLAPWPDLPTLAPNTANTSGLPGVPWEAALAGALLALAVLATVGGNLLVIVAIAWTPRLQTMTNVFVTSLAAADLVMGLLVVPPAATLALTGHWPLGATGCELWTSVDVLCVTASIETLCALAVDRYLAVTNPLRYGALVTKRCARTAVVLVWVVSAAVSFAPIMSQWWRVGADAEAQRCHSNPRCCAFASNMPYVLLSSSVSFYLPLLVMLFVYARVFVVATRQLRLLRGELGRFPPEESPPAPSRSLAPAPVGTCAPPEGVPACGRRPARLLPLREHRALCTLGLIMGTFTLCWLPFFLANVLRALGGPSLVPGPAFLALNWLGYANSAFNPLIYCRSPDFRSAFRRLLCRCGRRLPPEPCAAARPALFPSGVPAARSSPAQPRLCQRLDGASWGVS
Binding assays used specific radioligands (tritiated, iodinated) with non-radioactive competitive displacement ligands in agonist or antagonist protocols (as indicated) and various reference compounds and inhibitors to titrate specific binding to receptors and transporters. Most enzyme assays (CYPs, kinases, phosphatases, proteases, HDACs) used recombinant protein and specific substrates (fluorescence mostly, some colorimetric and radioactive) and inhibitors, followed by a biochemical separation of substrate and product. All assays for the biochemical HTS were initially run in duplicate at a single concentration (10 uM for CYP450 assays and 25 uM for all others). […] Each assay was run with positive and negative controls, and concurrent controls on every plate. The follow-up (secondary) screen tested active chemical-pairs in concentration series, as well as a few additional assays not tested in the primary screen, some selected negative inactives, and several cases re-run in the concentration series for confirmatory purposes.

Chain of human Adrenergic, Alpha 2c Receptor (Adra2C), ADRA2C (gene 152) (P18825 whole entry, looked up): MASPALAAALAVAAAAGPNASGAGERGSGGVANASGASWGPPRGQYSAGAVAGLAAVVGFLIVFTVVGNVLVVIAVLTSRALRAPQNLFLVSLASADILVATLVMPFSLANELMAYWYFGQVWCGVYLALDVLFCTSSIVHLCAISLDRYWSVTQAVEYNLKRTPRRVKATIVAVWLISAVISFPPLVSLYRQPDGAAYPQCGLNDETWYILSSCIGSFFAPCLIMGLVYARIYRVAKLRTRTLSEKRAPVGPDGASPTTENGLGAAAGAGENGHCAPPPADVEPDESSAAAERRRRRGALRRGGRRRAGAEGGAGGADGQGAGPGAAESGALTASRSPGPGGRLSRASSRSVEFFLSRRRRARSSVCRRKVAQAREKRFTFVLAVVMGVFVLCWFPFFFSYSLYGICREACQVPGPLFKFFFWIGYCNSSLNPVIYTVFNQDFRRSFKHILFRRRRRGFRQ
Chain of human Adrenergic, Alpha 2A Receptor (Adra2A), ADRA2A (gene 150) (P08913 whole entry, looked up): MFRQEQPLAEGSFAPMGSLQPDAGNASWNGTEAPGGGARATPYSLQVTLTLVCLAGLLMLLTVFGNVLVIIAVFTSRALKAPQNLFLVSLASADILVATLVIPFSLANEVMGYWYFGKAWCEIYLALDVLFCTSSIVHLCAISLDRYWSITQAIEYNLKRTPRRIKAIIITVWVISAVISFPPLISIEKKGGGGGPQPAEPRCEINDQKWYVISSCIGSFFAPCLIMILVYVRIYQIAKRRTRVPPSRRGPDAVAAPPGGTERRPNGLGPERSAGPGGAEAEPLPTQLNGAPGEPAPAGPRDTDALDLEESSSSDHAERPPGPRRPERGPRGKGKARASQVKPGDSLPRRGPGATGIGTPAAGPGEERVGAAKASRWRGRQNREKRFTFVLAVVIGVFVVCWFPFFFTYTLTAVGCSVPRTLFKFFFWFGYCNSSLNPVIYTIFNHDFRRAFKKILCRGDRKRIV
Chain of human Serotonin, 5-Hydroxytryptamine Receptor 6 (5HT6), HTR6 (gene 3362) (P50406 whole entry, looked up): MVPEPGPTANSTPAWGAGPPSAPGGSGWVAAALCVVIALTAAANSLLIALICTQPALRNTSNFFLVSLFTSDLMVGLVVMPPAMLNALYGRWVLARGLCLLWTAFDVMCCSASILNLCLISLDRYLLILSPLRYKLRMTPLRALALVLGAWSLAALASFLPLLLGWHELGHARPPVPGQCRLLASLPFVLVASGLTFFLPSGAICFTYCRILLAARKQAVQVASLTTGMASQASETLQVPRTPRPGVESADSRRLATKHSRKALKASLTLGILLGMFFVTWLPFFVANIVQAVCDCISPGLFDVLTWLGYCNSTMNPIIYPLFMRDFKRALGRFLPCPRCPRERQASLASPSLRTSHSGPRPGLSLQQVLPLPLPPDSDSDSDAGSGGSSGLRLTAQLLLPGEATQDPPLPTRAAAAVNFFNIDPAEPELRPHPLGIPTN
Chain of human Adrenergic, Beta 1 Receptor (Adrb1), ADRB1 (gene 153) (P08588 whole entry, looked up): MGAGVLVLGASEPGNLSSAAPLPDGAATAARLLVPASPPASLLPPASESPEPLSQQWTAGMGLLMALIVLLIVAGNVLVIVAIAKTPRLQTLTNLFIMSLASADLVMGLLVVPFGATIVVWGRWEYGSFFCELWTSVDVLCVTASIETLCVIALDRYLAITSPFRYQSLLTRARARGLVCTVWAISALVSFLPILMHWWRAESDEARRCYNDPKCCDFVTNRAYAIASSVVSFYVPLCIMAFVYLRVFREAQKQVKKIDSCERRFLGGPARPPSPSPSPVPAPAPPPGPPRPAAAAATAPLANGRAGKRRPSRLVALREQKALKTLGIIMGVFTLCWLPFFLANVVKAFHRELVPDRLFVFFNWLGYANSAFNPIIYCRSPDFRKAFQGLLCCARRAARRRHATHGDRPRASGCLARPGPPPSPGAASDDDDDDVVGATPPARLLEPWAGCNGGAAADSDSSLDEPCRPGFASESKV
Chain of Beta-2 adrenergic receptor (Homo sapiens) (P07550 whole entry, looked up): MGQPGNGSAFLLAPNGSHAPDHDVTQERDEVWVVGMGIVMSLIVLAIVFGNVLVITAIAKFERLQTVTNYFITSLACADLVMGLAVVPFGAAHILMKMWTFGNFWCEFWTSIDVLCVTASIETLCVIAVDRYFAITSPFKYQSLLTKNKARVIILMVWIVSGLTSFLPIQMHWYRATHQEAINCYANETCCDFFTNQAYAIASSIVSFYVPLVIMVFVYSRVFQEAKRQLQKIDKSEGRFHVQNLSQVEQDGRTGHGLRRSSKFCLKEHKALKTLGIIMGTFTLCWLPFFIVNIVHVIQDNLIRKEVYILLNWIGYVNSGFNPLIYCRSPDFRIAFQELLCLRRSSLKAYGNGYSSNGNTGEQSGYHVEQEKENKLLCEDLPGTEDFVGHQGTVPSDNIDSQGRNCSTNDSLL

In the case of `O=C(O)C(F)(F)C(F)(F)C(F)(F)C(F)(F)C(F)(F)C(F)(F)C(F)(F)C(F)(F)C(F)(F)C(F)(F)F`, the concentration at half-maximal activity (AC50) in [1] is 12.9 µM (active); in test [2], 2.43 µM (active); in test [3], 4.5 µM (active).

As for `CC(=O)[O][Hg][c]1ccccc1`, the AC50 in test [4] was 31.4 µM (active); in test [5] it was 1.32 µM (active); in test [6], 25 µM (active); in test [1], 0.577 µM (active); in [2] it was 6.98 µM (active); in test [7], 20.1 µM (active). Also, the AC50 was 0.993 µM (active) in test [8], 0.252 µM (active) in test [3], 0.934 µM (active) in test [9] and 6.02 µM (active) in test [10].

`CCNc1nc(NC(C)(C)C)nc(SC)n1`: the AC50 in [6] was 17.8 µM (active); in [2], 17.4 µM (active).

Turning to `CCC(=O)C(CC(C)N(C)C)(c1ccccc1)c1ccccc1` (stereo unspecified), the half-maximal activity concentration (AC50) was 1.42 µM (active) in test [4], 18.1 µM (active) in [5], 3.59 µM (active) in [1] and 16 µM (active) in [7]. Moreover, the molecule was called inactive in test [3] and in test [10].

For `Clc1ccc(C2(Cn3cncn3)CC(Br)CO2)c(Cl)c1` (stereo unspecified), the concentration at half-maximal activity (AC50) in [4] was 11.8 µM (active).

Consider `C=C(C)C(=O)[O][Sn]([CH2]CCC)([CH2]CCC)[CH2]CCC`, for which the concentration at half-maximal activity (AC50) is 16.9 µM (active) in test [4]; 4.82 µM (active) in test [5]; 25 µM (active) in test [6]; 0.499 µM (active) in test [1]; 6.84 µM (active) in test [2]; 4.06 µM (active) in [7]. Moreover, the AC50 in test [8] was 0.925 µM (active); in [3], 0.281 µM (active); in test [9] it was 4.57 µM (active); in [10], 25 µM (active).

Regarding `CCN1CCC2(CC1)COc1cc3c(cc12)N(C(=O)c1ccc(-c2ccc(-c4nnc(C)o4)cc2C)cc1)CC3`, the AC50 in test [1] is 23.4 µM (active); in test [7] it was 13.9 µM (active); in test [3] it was 14.3 µM (active); in test [9] it was 23.4 µM (active). Moreover, in test [10], the molecule was classed as inactive.

Regarding `COS(=O)(=O)c1ccc(C)cc1`, in [2], the outcome was inactive.

For the molecule `CN(C)N=O`, in test [10], the molecule was called inactive.

As to `COP(=S)(OC)Oc1ccc(Sc2ccc(OP(=S)(OC)OC)cc2)cc1`, the AC50 in [2] was 17.1 µM (active).

Turning to `Oc1c(I)cc(I)cc1I`, the call in test [2] was inactive.

As for `CCOP(=S)(OCC)Oc1nc(Cl)c(Cl)cc1Cl`, in test [1], the outcome was inactive.

For `COc1cc(-c2ccc(N)c(OC)c2)ccc1N`, in [1], the molecule was classed as inactive.

For the molecule `CC(C)(C)CC(C)(C)c1ccc(O)cc1`, the AC50 was 34.1 µM (active) in test [1] and 25 µM (active) in test [3]. In addition, the molecule was classed as inactive in [2].

Regarding `Cn1sc(Cl)cc1=O`, the call in test [4] and in [5] was inactive.

For `O=C1C2(Cl)C3(Cl)C4(Cl)C(Cl)(Cl)C5(Cl)C3(Cl)C1(Cl)C5(Cl)C24Cl` (stereo unspecified), the AC50 in [1] was 1.04 µM (active); in [2], 0.11 µM (active); in [8], 0.978 µM (active).
